Where “and” joins values, the source holds several entries; their conditions need not be identical. Equal entries are not always repeated. The panel holds about 79,000 compounds, 15% with a hit somewhere; the sample as a whole holds those more often. A number with no mark means an inactive call. No stated cut-off is given here; in the data, active means growth inhibition above about 70%; inactive means the rest.

This test can be described thus: NCI Yeast Anticancer Drug Screen. Data for the rad50 strain (AID 155).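 Further: 0% = growth of vehicle-only cultures of the same strain.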 As to conditions: S. cerevisiae rad50 strain growth inhibition; at 5.0 µM (retest, dose inferred, filed as 0.5); active compounds read high. In outline: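 Compounds were tested on a yeast strain with an engineered DNA damage repair alteration; the reported value is growth inhibition normalised to vehicle treatment.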
As to `O=[N+]([O-])c1cc[n+]([O-])cc1`, the growth inhibition is -158% and 4%.

Regarding `CC1(C)CC(=O)C(/C=N/c2nc(-c3ccccc3)cs2)=C(O)C1`, the growth inhibition is -3%.

Turning to `Nc1nc(N)c2nc(CNc3ccc(C(=O)NC(CCC(=O)O)C(=O)O)cc3F)cnc2n1` (stereo not drawn), the growth inhibition was 13%.

With `COC(=O)CC1(O)C(/C=C/c2ccccc2)C(C(=O)OC)C(=O)C(C(=O)OC)C1C(=O)OC` (stereo not drawn), the growth inhibition is -3%.

As to `CC(C)(C)c1ccc(NS(=O)(=O)c2ccc(N)cc2)cc1`, the growth inhibition is 0%.

Consider `CCN(CC)CCNc1ccc([N+](=O)[O-])c2nc3ccccc3c(N)c12`, for which the growth inhibition was 2%.

On to `CCCCN(CCCC)C(=O)/C=C/c1ccccc1`, for which the growth inhibition is 5%.

On to `O=c1[nH]c(-c2ccccc2)nc2c1sc1nc3ccccc3n12`, for which the growth inhibition was 8%.

Take `O=[N+]([O-])c1ccc2c(c1)/C(=N/N=C1c3ccccc3Cc3ccccc31)c1cc([N+](=O)[O-])cc([N+](=O)[O-])c1-2`: the growth inhibition is 9%.

In the case of `CC(C)C(C)/C=C\C(C)C1CCC2C3=CC=C4CC(O)CCC4(C)C3CCC21C` (stereo not drawn), the growth inhibition was 51%.

On to `O=C1Nc2ccc(Br)cc2C1=Nc1ccc2c(c1)OCO2`, for which the growth inhibition is 47%.

As for `CCCCOCn1c(=O)[nH]c(=O)c2cc(Br)ccc21`, the growth inhibition was 21%.

As to `Cc1ccc(S/C(=C\C(=O)O)c2ccccc2)cc1`, the growth inhibition was -16%.

As for `O=[N+]([O-])/C=C/c1cc(Cl)c(/C=C/[N+](=O)[O-])cc1Cl`, the growth inhibition is 3%.

Consider `Cc1cc(S(=O)(=O)Nc2nnc3cnc4ccccc4n23)c(S)cc1Cl`, for which the growth inhibition was -3%.

On to `O=C(/C=C/c1cc(Cl)cc(Cl)c1O)c1cccc(O)c1`, for which the growth inhibition was 14%.

With `NC1CCCCC1N.Nc1c(N=Nc2ccc(-c3ccc(N=Nc4cc(S(=O)(=O)[O-])c5ccccc5c4N)cc3)cc2)cc(S(=O)(=O)[O-])c2ccccc12.[OH3+].[OH3+].[Pt+4]`, the growth inhibition is 1%.

Consider `COC(=O)CCC(NC(=S)N/N=C(\C)c1ccccn1)C(=O)OC` (stereo not drawn), for which the growth inhibition was 34%.

For `NC(=O)C(=O)NNc1ccccc1`, the growth inhibition is 9%.

With `COc1cc(C2SCC(=O)N2c2ccc(-c3ccc(-n4c(-c5ccccc5)nc5ccccc5c4=O)cc3)cc2)ccc1O` (stereo not drawn), the growth inhibition is -11%.

Regarding `COc1ccc(/C=C/c2sc3ccccc3[n+]2CCCCI)cc1OC`, the growth inhibition is -11%.

On to `Cc1c(C(C)C)cc(OCCO)cc1C(C)C`, for which the growth inhibition was -8%.

For `Cc1cc(NCCCCCCCCNc2cc(C)nc3cc(N)ccc23)c2ccc(N)cc2n1`, the growth inhibition was 15%.

In the case of `C=C(Cl)COC(=O)Nc1cccc(Cl)c1`, the growth inhibition was 0%.

With `CC(=O)OC1CC2C(C)(C)C(=O)C=C[C@]2(C)C2CCC3(C)C(=CCC3[C@H](CO)C[C@H](O)C(=O)C(C)(C)O)[C@]12C` (stereo partly drawn), the growth inhibition was -14%.

With `COc1ccc(/C=C/C(=O)c2ccccc2)cc1OC`, the growth inhibition is 22%.

As to `COc1c(O)c(C=O)c(Br)c(C=O)c1O`, the growth inhibition is 16%.

For the compound `O=[N+]([O-])c1cc(Cl)cnc1Br`, the growth inhibition is -49%.

For `Cc1ccc2c(c1)C1(SC(C)C(=O)N1c1ccc(Cl)cc1)C(=O)N2` (stereo not drawn), the growth inhibition is 12%.

`COc1cc(CSc2ccc(O)cc2)cc(O)c1O`: the growth inhibition is 5%.

For `Cc1ccc2c3ccc4c(c3n(C)c2c1)C(=O)C=CC4=O`, the growth inhibition was 7%.

For the compound `O=C(Nc1ccc(Cl)cc1)Nc1nnc2nc(C(C(=O)c3cccc([N+](=O)[O-])c3Cl)c3nc4nnc(NC(=O)Nc5ccc(Cl)cc5)n4[nH]c3=O)c(=O)[nH]n12`, the growth inhibition is -12%.

With `O=C(O)C1CC(c2ccccc2)=NN1c1ccccc1` (stereo not drawn), the growth inhibition is 27%.

Consider `CCCCc1ccc(-n2c(C)c(COC(=O)NC)c(COC(=O)NC)c2C)cc1`, for which the growth inhibition was 19%.

On to `CCC(=O)c1cc(C(=O)C(=S)SC)cc(C(=O)C(=S)SC)c1`, for which the growth inhibition is 30%.

On to `CCn1c(O)c(C=Nc2ccccc2)s/c1=N/Nc1nc(-c2ccccc2)cs1`, for which the growth inhibition was -12%.

`Cc1ccccc1N=C(NO)c1ccccc1`: the growth inhibition is -141%.

Take `Cc1nc2ccccc2nc1NNc1ccccc1`: the growth inhibition is 17%.
